This is an account of results in article PMC6792352, “Limited Chemical Structural Diversity Found to Modulate Thyroid Hormone Receptor in the Tox21 Chemical Library” (Environmental Health Perspectives, 2019).

Structures can show the parent of a compound that is named as a salt.

The assay concerns thyroid hormone receptor (endogenous TRα and TRβ). Also on record: species or system GH3-TRE-Luc (rat pituitary); GH3-TRE-Luc luciferase reporter, antagonist mode against 1 nM T3, loss of signal, qHTS. The note with it: read-out: Average AC50 (uM) GH3-TRE-Antag, antagonist mode, 1 nM T3, no GH3 cytotoxicity hit.
By AC50 is commonly meant the concentration giving half of the maximal activity seen. In the case of `CC1(C)[C@H](C(=O)O[C@H](C#N)c2cccc(Oc3ccccc3)c2)[C@@H]1C=C(Br)Br` [Deltamethrin], the AC50 is 76.3 µM. Then `N=C(N)NC(=N)NCCc1ccccc1` [Phenformin hydrochloride], with greater than 20 µM; and `CC/C=C\C/C=C\C/C=C\CCCCCCCC(=O)O` [Linolenic acid], with greater than 50 µM; and `CCCCNc1c(C(=O)OCC)c(C)nc2c1cnn2CC` [Tracazolate hydrochloride], with 42.6 µM. Then `ClC1C(Cl)C(Cl)C(Cl)C(Cl)C1Cl` (stereo not drawn) [alpha-1,2,3,4,5,6-Hexachlorocyclohexane], with 26.5 µM; and `C#Cc1cccc(Nc2ncnc3cc(OCCOC)c(OCCOC)cc23)c1` [Erlotinib], with 21.9 µM; and `O=C(Nc1ccc(/C=C/c2ccc(NC(=O)c3cc(S(=O)(=O)O)c4cccnc4c3O)cc2S(=O)(=O)O)c(S(=O)(=O)O)c1)c1cc(S(=O)(=O)O)c2cccnc2c1O` [Ubistatin A], with 27.4 µM.

As for `NNc1nnc(Cc2ccncc2)c2ccccc12` [Picodralazine], the AC50 was 3.28 µM. Turning to `CC(=O)Nc1ccn(C2COC(COC(=O)c3ccccc3)O2)c(=O)n1` (stereo not drawn) [{4-[4-(Acetylamino)-2-oxopyrimidin-1(2H)-yl]-1,3-dioxolan-2-yl}methyl benzoate], the AC50 was found to be 11.4 µM. Then `C=CC(=O)OCCC#N` [2-Cyanoethyl prop-2-enoate], with 62.7 µM; and `CC(C(=O)O)c1ccc(N2Cc3ccccc3C2=O)cc1` (stereo not drawn) [Indoprofen], with 7.85 µM. In the case of `CC(=O)Oc1ccc(C2(c3ccc(OC(C)=O)cc3)C(=O)Nc3ccccc32)cc1` [Oxyphenisatin acetate], the AC50 was greater than 50 µM. The same measure for `O=C(O)C1(C(=O)Nc2ccc(Cl)cc2Cl)CC1` [Cyclanilide]: 64.4 µM. Then `O=C(c1ccccc1)c1ccc(O)cc1O` [2,4-Dihydroxybenzophenone], with 87 µM; and `COc1ccc(N=[N+]([O-])c2ccc(OC)cc2)cc1` [4-Azoxyanisole], with 30.2 µM; and `O=C(c1ccccc1)c1cc(Cl)ccc1O` [(5-Chloro-2-hydroxyphenyl)phenylmethanone], with 84.3 µM. With `CC/C=C(\C(=O)N[C@@H]1C(=O)N2C(C(=O)OCOC(=O)C(C)(C)C)=C(COC(N)=O)CS[C@H]12)c1csc(N)n1` [Cefcapene pivoxil hydrochloride], the concentration at half-maximal activity (AC50) came to 49.5 µM. The same measure for `CCCCC[Si](OCC)(OCC)OCC` [Triethoxypentylsilane]: 45.9 µM; for `Cc1cc(CC(=O)O)c(C)n1-c1ccc(Cl)cc1` [Clopirac]: 38.5 µM; for `O=C(c1ccc(O)cc1O)c1ccc(O)cc1O` [2,2',4,4'-Tetrahydroxybenzophenone]: 39.2 µM. Consider `CCOc1ccc(Cc2nccc3cc(OCC)c(OCC)cc23)cc1OCC` [Ethaverine hydrochloride], for which the concentration at half-maximal activity (AC50) came to 8.58 µM.

For `Nc1ccc(Oc2ccc(Cl)cc2)cc1` [4-Chloro-4'-aminodiphenyl ether], the concentration at half-maximal activity (AC50) is 40.7 µM. Then `OC(CN1CCC(Cc2ccc(F)cc2)CC1)c1ccc(Cl)cc1` (stereo not drawn) [Eliprodil], with 19.5 µM; and `C/C=C1\C(=O)C[C@H]2[C@@H]3CCC4=CC(=O)CC[C@]4(C)[C@H]3CC[C@]12C` [Guggulsterone Z], with 39.2 µM; and `O=C(N/N=C/c1ccccc1O)c1ccncc1` [Salinazid], with 20.5 µM. Then `CC#Cc1cc(C)nc(Nc2ccccc2)n1` [Mepanipyrim], with 64.8 µM; and `CCN(CCCc1ccccc1)CCCc1ccccc1` [Alverine citrate], with 10.8 µM; and `CC(C(=O)O)c1ccc(C2CCCCC2)c2ccccc12` (stereo not drawn) [Quadrisol], with 35.8 µM. As to `COc1c(C)c2c(c(O)c1C/C=C(\C)CCC(=O)O)C(=O)OC2` [Mycophenolic acid], the half-maximal activity concentration (AC50) came out at 0.537 µM. Turning to `CCOC(=O)CS` [Acetic acid,mercapto-,ethylester], the AC50 was 73.6 µM. Then `Cc1cccc(Oc2ccccc2)c1` [1-Methyl-3-phenoxybenzene], with 82.5 µM. Consider `CCN(CC)C(=O)N[C@H]1C[C@@H]2c3cccc4[nH]cc(c34)C[C@H]2N(C)C1` [Terguride], for which the AC50 turned out to be 22.1 µM. The same measure for `CCCCCCCCCCCCCCCC(=O)O[C@@H]1CC(C)=C(/C=C/C(C)=C/C=C/C(C)=C/C=C/C=C(C)/C=C/C=C(C)/C=C/C2=C(C)C[C@@H](OC(=O)CCCCCCCCCCCCCCC)CC2(C)C)C(C)(C)C1` [Physalien]: 39.2 µM; for `Oc1ccc2c(c1)OCO2` [Sesamol]: greater than 90 µM; for `Cc1ccccc1CO[C@@H]1C[C@@]2(C(C)C)CC[C@]1(C)O2` (racemic) [Cinmethylin]: 38.4 µM. Then `COc1cccc(C(=O)NN(C(=O)c2cc(C)cc(C)c2)C(C)(C)C)c1C` [Methoxyfenozide], with 55.4 µM.
